Results reported in PubChem BioAssay (NCATS).
Where “and” joins values, the source holds several entries; their conditions need not be identical. Equal values may be shown once. Inconclusive results are not listed. Values without a mark were called inactive. Calls of active or inactive are those of the source. Calls follow the shape of the dose curve; as a rule, active = well fitted curve in the direction sought with a large enough effect; inconclusive = small, poorly fitted or top-dose-only effect, or another doubt; inactive = no such curve, though single readings can be large; an effect the other way counts as inactive or inconclusive.

Experiment: qHTS assay to identify small molecule inhibitors of chordoma cells - UCH-2 (AID 1259356); also: % is scaled to controls: 0 for no effect and ±100 for the full control effect
Settings: UCH-2 chordoma viability, CellTiter-Glo ATP luminescence, 48 h; series mostly up to 46.1 µM; activity change, negative = inhibition: at the top concentration
In the case of `C[C@]12CC[C@H](O)CC1=CC[C@@H]1[C@@H]2CC[C@]2(C)C(=O)CC[C@@H]12`, the “activity change, negative = inhibition” value is reported as -14.5%. With `c1ccc2nc(N3CCNCC3)ccc2c1` the “activity change, negative = inhibition” value was 14.4%. With `CCCCCCCCCCCC[N+](C)(C)CCOc1ccccc1` the “activity change, negative = inhibition” value was 2.59%. For `C[C@@H]1CN(C2CCC(C#N)(c3ccc(F)cc3)CC2)CC[C@]1(C(=O)O)c1ccccc1` (stereo not given in full), the “activity change, negative = inhibition” value was 0.726% [at 20.6 µM].

Experiment: P-glycoprotein substrates identified in KB-3-1 adenocarcinoma cell line, qHTS therapeutic library screen (AID 1346986); also: nearly all actives have a fitted effect of over 60% in size
Settings: KB-3-1 parental cells viability, CellTiter-Glo, 72 h; at 44.5 µM (top of the series)
Procedure, shortened: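 Resistance attributable to P-gp was assessed by comparing AC50 in KB-8-5-11 with parental KB-3-1 and by tariquidar reversal. Cells were exposed 72 h and viability read by CellTiter-Glo.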
With `CC[C@H]1C[C@H]2[C@@H]3CCC4=CC(=O)CC[C@@H]4[C@H]3CC[C@]2(C)[C@H]1O` the outcome was “inactive”. In the case of `COc1ccc2c(C(=O)c3ccc(Cl)cc3)c(C)n(CC(=O)O)c2c1`, the outcome is reported as “inactive”. With `O=C(N[C@H]1N=C(c2ccccc2F)c2cccc3c2N(CC3)C1=O)c1cc2ccccc2[nH]1` the outcome was “inactive”.

Experiment: P-glycoprotein substrates identified in KB-8-5-11 adenocarcinoma cell line, qHTS therapeutic library screen (AID 1346987); also: nearly all actives have a fitted effect of over 65% in size; also: potency is read from the fitted curve at half-maximal effect; as to activity change, negative = cytotoxicity: % is scaled to controls: 0 for no effect and ±100 for the full control effect
Settings: KB-8-5-11 (P-gp overexpressing) viability, CellTiter-Glo, 72 h; series mostly up to 44.5 µM; activity change, negative = cytotoxicity: at the top concentration
Procedure, shortened: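 Steps: plate 500 KB-8-5-11 cells/well in DMEM + 10% FCS (colchicine removed); pin compounds in dose-response; incubate 72 h, 37 degree C, 5% CO2; add CellTiter-Glo, 5 min; read luminescence.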
For `CC1N=C(N)OC1c1ccccc1` (stereo not given), the “activity change, negative = cytotoxicity” value was -2.73% [at 93.4 µM]. For `CCOP(=S)(OCC)O/N=C(\C#N)c1ccccc1`, the “activity change, negative = cytotoxicity” value was -10.4%. For `O=C(CCl)c1ccc(Cl)cc1Cl`, the Potency was 2.91 µM (active) and 11.2 µM (active). For `CCOC(=O)NC(C)(C)Cc1ccc(Cl)cc1`, the “outcome” value was “inactive”. For `CC(Cc1ccc2c(c1)OCO2)NO` (stereo not given), the “activity change, negative = cytotoxicity” value was -11.9% [at 93.4 µM]. With `C[C@]12CC[C@H](O)CC1=CC[C@@H]1[C@@H]2CC[C@]2(C)C(=O)CC[C@@H]12` the “activity change, negative = cytotoxicity” value was -7.41%. In the case of `COc1ccc2[nH]cc(CCN(C(C)C)C(C)C)c2c1`, the “activity change, negative = cytotoxicity” value is reported as -28.5% [at 93.4 µM]. With `COc1cc(CC(C)N)c(OC)cc1Br` (stereo not given) the Potency was “inactive”. For `COP(=S)(OC)Oc1ccc(S(N)(=O)=O)cc1`, the “activity change, negative = cytotoxicity” value was 10.9%. For `CNC(C)Cc1ccccc1OC` (stereo not given), the “activity change, negative = cytotoxicity” value was 3.69%. For `CCCCC1C(=O)NC(=O)N(C2CCCCC2)C1=O` (stereo not given), the “activity change, negative = cytotoxicity” value was -2.16%. For `CCC1(c2cnc[nH]2)Cc2ccccc2C1`, the Potency was “inactive”. With `Cc1nc2ccccc2c(=O)n1-c1ccccc1Cl` the “activity change, negative = cytotoxicity” value was -23.2% [at 93.4 µM].
